Here are results for ten molecules from PubChem BioAssay (NCATS).

Molecules are shown by their SMILES. Records with an inconclusive call do not appear. Active and inactive are the calls of the source. Unless noted, the call rests on the fitted dose curve; in most records, active means well fitted curve in the direction sought with a large enough effect; inconclusive means small, poorly fitted or top-dose-only effect, or another doubt; inactive means no such curve, though single readings can be large; an effect the other way counts as inactive or inconclusive.

Assay [1] in a line: qHTS profiling for inhibitors of Plasmodium falciparum proliferation (AID 504749).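 Further: 0% = DMSO vehicle and full inhibition = artemisinin control; nearly all actives have a fitted effect of over 60% in size.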 As to conditions: P. falciparum in erythrocytes, SYBR Green DNA, 72 h. In outline:
(§1)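 Fluorescence of SYBR Green-bound parasite DNA, read at 485/535 nm, served as the growth measure. Infected erythrocytes were cultured with compound 72 h; artemisinin (0.29 uM) and DMSO wells defined the normalization range.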
A general note: In qHTS, concentration-response curves come from the screen itself.

The test system of another assay is 3D7. The description is as above. As to conditions: P. falciparum in erythrocytes, SYBR Green DNA, 72 h; series mostly up to 28.7 µM. In outline: as §1
Another assay concerns 7G8. The assay is described as above. Conditions: P. falciparum in erythrocytes, SYBR Green DNA, 72 h; series mostly up to 28.7 µM. Put shortly: as §1
The test system of a further assay is AA1029. The description is as above. Conditions: P. falciparum in erythrocytes, SYBR Green DNA, 72 h; series mostly up to 28.7 µM. Put shortly:
as §1

Another assay has as its system AS120. Described as above. Conditions: P. falciparum in erythrocytes, SYBR Green DNA, 72 h; series mostly up to 28.7 µM. Put shortly: as §1
The test system of a further assay is ATS189. The assay is described as above. As to conditions: P. falciparum in erythrocytes, SYBR Green DNA, 72 h; series mostly up to 28.7 µM. Put shortly: as §1
The subject of another assay is ATS95. The assay is described as above. Conditions: P. falciparum in erythrocytes, SYBR Green DNA, 72 h; series mostly up to 28.7 µM. Put shortly: as §1
Another assay relates to C2A. Described as above. Conditions: P. falciparum in erythrocytes, SYBR Green DNA, 72 h; series mostly up to 28.7 µM. In outline:
as §1

Another assay concerns CP185. The assay is described as above. Conditions: P. falciparum in erythrocytes, SYBR Green DNA, 72 h; series mostly up to 28.7 µM. Put shortly:
as §1

Another assay concerns CP191. The assay is described as above. As to conditions: P. falciparum in erythrocytes, SYBR Green DNA, 72 h; series mostly up to 28.7 µM. In outline: as §1
The test system of another assay is CP192. Described as above. As to conditions: P. falciparum in erythrocytes, SYBR Green DNA, 72 h; series mostly up to 28.7 µM. In outline: as §1
The next assay deals with CP194. The description is as above. As to conditions: P. falciparum in erythrocytes, SYBR Green DNA, 72 h; series mostly up to 28.7 µM. Put shortly:
as §1

The subject of another assay is CP201. Described as above. Conditions: P. falciparum in erythrocytes, SYBR Green DNA, 72 h; series mostly up to 28.7 µM. Put shortly:
as §1

Another assay relates to CP203. The description is as above. Conditions: P. falciparum in erythrocytes, SYBR Green DNA, 72 h; series mostly up to 28.7 µM. In outline:
as §1

The next assay deals with CP211. The assay is described as above. As to conditions: P. falciparum in erythrocytes, SYBR Green DNA, 72 h; series mostly up to 28.7 µM. In outline: as §1
A further assay concerns CP215. The assay is described as above. As to conditions: P. falciparum in erythrocytes, SYBR Green DNA, 72 h; series mostly up to 28.7 µM. Put shortly:
as §1

The nature of assay [2]: qHTS drug screen for cell cycle checkpoint inhibitors in PARPi-resistant BRCA-mutant ovarian cancer cell lines. (AID 1963452; calls by dose curve). Conditions: PEO1/OlaR viability, CellTiter-Glo luminescence, 96 h, stronger effect = lower value. In outline: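 PEO1, PEO4 and PEO1/OlaR ovarian cancer cells, 600 per well, exposed 96 h at 37C to a dilution series. Viability read by CellTiter-Glo luminescence, normalized to DMSO and empty wells; activity summarized as Z-AUC.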

Assay [3] concerns the target Nuclear receptor subfamily 1 group I member 2 (Homo sapiens) (UniProt O75469). In words: Dual reporter qHTS for agonist of Pregnane X Receptor (hPXR) against the NCATS DSHEA and TCM libraries: Luminescence readout (AID 1920059). Further: 0% is about no effect. Conditions: hPXR dual reporter cells, luciferase luminescence agonist; series mostly up to 40 µM. In outline:
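hPXR-LucHepG2 cells in phenol red-free DMEM with 5% charcoal-stripped FBS, 2000 cells/well, attached 5 h, then exposed 24 h at 37C to compounds; rifampicin as positive agonist control (2.8 nM–92 uM). Luciferase luminescence read.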

The target is the same in assay [4]. In words: Dual reporter qHTS for antagonist of Pregnane X Receptor (hPXR) against the NCATS DSHEA and TCM libraries: Luminescence Readout (AID 1920060). Further: 0% is about no effect. As to conditions: hPXR dual reporter cells, luciferase luminescence, antagonist mode; series mostly up to 40 µM. Put shortly:
(§2)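 Rifampicin-stimulated (2 uM final) hPXR-luciferase HepG2 cells were treated for 24 h with DSNP/TCM substances. Viability came from CellTiter-Fluor fluorescence, reporter activity from ONE-Glo luminescence.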

Assay [5] can be described thus: Dual reporter qHTS for antagonist of Pregnane X Receptor (hPXR) against the NCATS DSHEA and TCM libraries: Fluorescence Readout (AID 1920061). Further: 0% is about no effect. Conditions: PXR dual reporter cells, antagonist mode; series mostly up to 40 µM. In outline:
as §2

Where [6] appears, read: at 28.7 µM (top of the series), parasite line A.
Setting [7] is: at 28.7 µM (top of the series), parasite line B.
The mark [8] stands for this setting: measured here: PEO1 parental Z-AUC.

Sequence of Nuclear receptor subfamily 1 group I member 2 (Homo sapiens) (O75469 whole entry, looked up): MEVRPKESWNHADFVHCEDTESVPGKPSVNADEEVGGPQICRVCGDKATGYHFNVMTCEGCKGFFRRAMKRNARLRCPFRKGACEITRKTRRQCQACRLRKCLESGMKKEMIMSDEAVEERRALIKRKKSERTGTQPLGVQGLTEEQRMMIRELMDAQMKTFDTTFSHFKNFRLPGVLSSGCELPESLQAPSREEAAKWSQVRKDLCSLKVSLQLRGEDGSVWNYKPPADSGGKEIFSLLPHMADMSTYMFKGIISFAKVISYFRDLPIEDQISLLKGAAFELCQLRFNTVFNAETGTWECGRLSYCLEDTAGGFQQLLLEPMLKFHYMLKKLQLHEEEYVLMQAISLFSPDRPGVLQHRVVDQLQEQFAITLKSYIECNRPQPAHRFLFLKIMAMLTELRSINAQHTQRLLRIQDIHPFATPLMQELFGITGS

For the molecule `O=C(O)c1ccccc1C(=O)Nc1ccc(S(=O)(=O)Nc2nccs2)cc1`, the figures for the activity, negative = inhibition in [1] (setting [6]) and in assay [1] (setting [7]) were 16.3% (inactive) and 12.3% (inactive), respectively. The Potency entry in the assay on 3D7, in the assay on 7G8, in the assay on AA1029, with AS120, with ATS189 and in the assay on ATS95 was “inactive” throughout. In addition, the Potency result in the assay on C2A, with CP185, in the assay with CP203 and in the assay with CP215 was “inactive” throughout. The outcome with CP191, in the assay on CP192, with CP194, in the assay with CP201 and in the assay with CP211 was inactive.

As to `CCCCCOC(=O)Nc1nc(=O)n([C@@H]2O[C@H](C)[C@@H](O)[C@H]2O)cc1F`, the Z-AUC was -0.294 (inactive) in assay [2], -0.525 in [2] (setting [8]) and -0.448 in assay [2] (measured here: PEO4 Z-AUC).

With `O=C(CN1CCNCC1)NC1CCCCC1`, the activity, negative = inhibition in assay [1] (setting [6]) was 3.68% (inactive); in [1] (setting [7]), 4.23% (inactive). In addition, the Potency result in the assay on 3D7, with 7G8, in the assay on AA1029, in the assay on AS120, in the assay on ATS189 and in the assay with ATS95 was “inactive” throughout. Besides, the Potency result in the assay on C2A, in the assay with CP185, in the assay with CP203 and with CP215 was “inactive” in each case. Besides, the molecule was called inactive with CP191, in the assay on CP192, with CP194, in the assay on CP201 and in the assay with CP211.

With `NC(=O)NC1NC(=O)NC1=O` (stereo not given), the result in assay [3], in [4] and in [5] was inactive.

As to `NS(=O)(=O)c1ccc(NC(=O)CCC(=O)O)cc1`, the figures for the activity, negative = inhibition in assay [1] (setting [6]) and in assay [1] (setting [7]) were 0.494% (inactive) and 7.64% (inactive), respectively. Moreover, the Potency entry in the assay on 3D7, with 7G8, with AA1029, with AS120, in the assay on ATS189 and in the assay on ATS95 was “inactive” in each case. Also, the Potency result with C2A, with CP185, with CP203 and with CP215 was “inactive” in each case. The molecule was called inactive in the assay on CP191, in the assay on CP192, in the assay on CP194, with CP201 and in the assay with CP211.

Take `CN(C(=O)c1c(O)c2ccccc2n(C)c1=O)c1ccccc1`: the Z-AUC in [2] was 0.957 (inactive); in [2] (setting [8]), 0.533; in assay [2] (measured here: PEO4 Z-AUC), 0.496. The activity, negative = inhibition is 16.3% (inactive) in assay [1] (setting [6]) and 2.94% (inactive) in assay [1] (setting [7]). Further, the Potency result with 3D7, in the assay with AA1029, with AS120, with ATS189, in the assay on ATS95 and with C2A was “inactive” in each case. For the same molecule, the Potency entry with CP185, in the assay on CP203 and in the assay with CP215 was “inactive” each time. Besides, the molecule was called inactive with CP191, in the assay on CP192, with CP194, in the assay on CP201 and with CP211.

For the molecule `CCN(CC)CCc1nc(-c2ccccc2)no1`, the activity, negative = inhibition in assay [1] (at 12.8 µM (top of the series), parasite line A) is -7.93% (inactive); in assay [1] (at 12.8 µM (top of the series), parasite line B), -5.26% (inactive). For the same molecule, the Potency entry in the assay with 3D7, in the assay with 7G8, with AA1029, in the assay on AS120, with ATS189 and with ATS95 was “inactive” each time. Further, the Potency entry in the assay on C2A, in the assay on CP185, in the assay on CP203 and with CP215 was “inactive” in each case. The call in the assay with CP191, with CP192, in the assay on CP194, in the assay on CP201 and in the assay on CP211 was inactive.

With `O=C(O)CNC(=O)c1ccccc1I`, the activity, negative = inhibition in [1] (setting [6]) is 6.37% (inactive); in assay [1] (setting [7]), 11.3% (inactive). The Potency result in the assay on 3D7, in the assay with 7G8, in the assay on AA1029, in the assay on AS120, in the assay on ATS189 and in the assay with ATS95 was “inactive” in each case. Also, the Potency entry in the assay with C2A, in the assay with CP185, in the assay with CP203 and in the assay with CP215 was “inactive” each time. Also, the result in the assay with CP191, in the assay on CP192, with CP194, in the assay on CP201 and in the assay on CP211 was inactive.

In the case of `OCCN1C[C@H](O)[C@@H](O)[C@H](O)[C@H]1CO`, the Z-AUC is 0.928 (inactive) in assay [2], 0.927 in assay [2] (setting [8]) and 1.11 in [2] (measured here: PEO4 Z-AUC).

For `CNCc1ccccc1`, the results for the activity, negative = inhibition in assay [1] (setting [6]) and in [1] (setting [7]) were 11.1% (inactive) and 15.3% (inactive), respectively. Moreover, the Potency entry with 3D7, with 7G8, in the assay with AA1029, in the assay on AS120, in the assay with ATS189 and in the assay on ATS95 was “inactive” throughout. Besides, the Potency result with C2A, with CP185, in the assay on CP203 and in the assay with CP215 was “inactive” throughout. Besides, the molecule was classed as inactive in the assay with CP191, in the assay on CP192, with CP194, with CP201 and in the assay on CP211.
